Results on 38 compounds are retold here after PubChem BioAssay (EPA / NIEHS).

Each structure is given as a SMILES string. More than one record can exist for a structure, and the calls need not agree. Calls of active or inactive are those of the source. How the source made its calls: active means hit-call score of the fitted dose curve at least 0.9, where 1 is the maximum; inactive means score below 0.9.

The nature of this experiment: ATG_Oct_MLP_CIS: Attagene CIS-FACTORIAL HepG2 Assay for human Octamer-Binding Transcription Factor (Oct) (AID 2282993). The conditions noted are these: HepG2 Attagene cis-factorial Oct reporter, mRNA; actives raise or lower the signal. The protocol: ATG_CIS is a cell-based, multiplexed-readout assay that uses HepG2, a human liver cell line, with measurements taken at 24 hours after chemical dosing in a 24-well plate.ATG_Oct_MLP_CIS is one of 52 assay component(s) measured or calculated from the ATG_CIS assay. It is designed to make measurements of mRNA induction, a form of inducible reporter, as detected with fluorescence intensity signals by Reverse transcription polymerase chain reaction (RT-PCR) and Capillary electrophoresis technology.Data from the assay component ATG_Oct_MLP_CIS was analyzed into 1 assay endpoint. This assay endpoint, ATG_Oct_MLP_CIS, was analyzed with bidirectional fitting relative to DMSO as the negative control and baseline of activity. Using a type of inducible reporter, measures of mRNA for gain or loss-of-signal activity can be used to understand the reporter gene at the transcription factor-level as they relate to the gene POU2F1. Furthermore, this assay endpoint can be referred to as a primary readout, because this assay has produced multiple assay endpoints where this one serves a reporter gene function. To generalize the intended target to other relatable targets, this assay endpoint is annotated to the dna binding intended target family, where the subfamily is POU domain protein.
Human liver HepG2 cells are transiently transfected with multiple reporter transcription units (MRTUs) in 6-well plates using FuGene 6 reagent (Roche; 3 ml FuGene/1 mg DNA). The MRTU constructs are regulated by a cis-regulating element (promoter). […] A major difference between the CIS and TRANS system is that in CIS activities of endogenous TFs are measured, whereas the TRANS assay evaluates changes in activities of exogenous, chimeric NR-Gal4 proteins. […] At the end of 24 hour incubation, total RNA was isolated using TriZol reagent (Invitrogen). The isolated RNA is then reverse-transcribed using oligo(dT) primer and Mo-MLV reverse transcriptase (Invitrogen) with DNAse I (Ambion) treatment for 30 min. The one-tenth of the produced cDNA was amplified by PCR using Taq DNA polymerase (Invitrogen) and two reporter sequence-specific primers. The PCR products were fluorescently labeled by primer extension with 6-arboxyfluorescein (6-FAM) 5'-labeled reporter sequence-specific primer (2 min at 95 C, 20 s at 68 C and 10 min at 72 C) and these products were digested with 5U of HpaI (New England Biolabs) for 2h at 37 C. The fragments were purified using Qiaquick PCR columns (Qiagen), analyzed on an ABI 3130xL genetic analyzer (Applied Biosystems) with peak positions identified by using a set of X-rhodamine (ROX)-labeled MapMarker1000 molecular weight standards (BioVentures). The raw capillary electrophoresis data was processed using Attagraph software (Attagene).
Turning to `C=CC(=C)CC/C=C(\C)CCC=C(C)C`, the call was inactive.

For the compound `O=C(C=C(O)C(F)(F)F)C(F)(F)F`, the outcome was inactive.

Usually AC50 stands for the midpoint of the concentration-response curve, whichever way the signal moves. Regarding `CN(C)c1ccc(C(=C2C=CC(=[N+](C)C)C=C2)c2ccccc2)cc1`, the call was inactive and the AC50 is 2.27 µM (active). Take `CCCCC(CC)C(=O)OCCOCCOCCOCCOC(=O)C(CC)CCCC` (stereo not given): the compound was classed as inactive. Consider `C[C@]12CC[C@@H]3c4ccc(O)cc4CC[C@H]3[C@@H]1C[C@@H](O)[C@@H]2O`, for which the compound was classed as inactive. The same measure, in the same setting: for `Cc1cc(Cc2cc(C)cc(C(C)(C)C)c2O)c(O)c(C(C)(C)C)c1` the value was “inactive”; for `CC(=O)CC(C)C`, “inactive”. The same measure, in the same setting: for `Oc1cccc2c(O)cccc12` the value was “inactive”. `C=COC(=O)C(C)(C)CCCCCC`: the call was inactive. With `Cc1ccccc1OCC(=O)O`, the compound was classed as inactive. With `CCCCCCCCCCCC[N+](C)(C)Cc1ccccc1`, the AC50 was 13.5 µM (active) and the compound was classed as inactive.

Turning to `CCC1CO1` (stereo not given), the outcome was inactive.

On to `COC1=CC(=O)C[C@@H](C)[C@]12Oc1c(Cl)c(OC)cc(OC)c1C2=O`, for which the result was inactive. Still for that read-out and setting: for `CCOC=C(C(=O)OCC)C(=O)OCC` the value was “inactive”.

For the compound `CCCCCCCCCCCCCCC`, the compound was called inactive. The same measure, in the same setting: as for `OCC1CCC(CO)CC1` (stereo not given), the entry is “inactive”; as for `NS(=O)(=O)O`, “inactive”; as for `C=CC(C)(CCC=C(C)C)OC(C)=O` (stereo not given), “inactive”. For `C=CC(=O)OCCC(F)(F)C(F)(F)C(F)(F)C(F)(F)C(F)(F)C(F)(F)F`, the compound was called inactive. For `CCC(=O)C=Cc1ccc(OC)cc1`, the result was inactive. The same measure, in the same setting: for `COc1cccc(O)c1` the value was “inactive”. `O=C(CCCN1CCC(O)(c2ccc(Cl)cc2)CC1)c1ccc(F)cc1`: the AC50 was 47.9 µM (active). Regarding `O=C(O)c1cccc(C(=O)O)n1`, the outcome was inactive. Still for that read-out and setting: for `Nc1ccn([C@@H]2O[C@H](CO)[C@@H](O)C2O)c(=O)n1` (stereo not given in full) the value was “inactive”. On the same count and under the same terms, for `COc1ccc(C#N)cc1` the value was “inactive”; for `CCCCCC(C)OC(=O)COc1ccc(Cl)c2cccnc12` (stereo not given), “inactive”; for `FCOC(C(F)(F)F)C(F)(F)F`, “inactive”. As to `O=S(=O)(O)c1ccc2cc(O)ccc2c1`, the compound was called inactive. Consider `Cc1cc(C(=C2C=CC(=Nc3ccc(S(=O)(=O)O)cc3)C=C2)c2ccc(Nc3ccc(S(=O)(=O)O)cc3)cc2)cc(S(=O)(=O)O)c1N`, for which the compound was classed as inactive. Consider `CC(C)(C)C1CCCCC1O` (stereo not given), for which the compound was classed as inactive. The same measure, in the same setting: as for `CN(C)CCOC(c1ccccc1)c1ccccc1`, the entry is “inactive”. Same read-out and setting: for `O=C1OC(=O)C(F)(F)C1(F)F` the value was “inactive”. Same read-out and setting: for `O=CC(F)(F)C(F)(F)C(F)(F)C(F)F` the value was “inactive”; for `Cc1cncc(C)c1`, “inactive”. On to `CC[N+](CC)(CC)Cc1ccccc1`, for which the compound was called inactive. As for `C=CC(=O)OCCN(CC)CC`, the AC50 is 48.9 µM (active). On to `O=c1cc(-c2ccccc2)oc2ccc3ccccc3c12`, for which the result was inactive. Same read-out and setting: as for `O=C(F)C(F)(F)C(F)(F)C(F)(F)C(F)F`, the entry is “inactive”.
